Data: paper PMC11062922 (Nature Chemical Biology, 2023)
Like-named read-outs stand apart in the source and are kept apart here.

Assays:
Parameters in all cases: species or system human, MV4-11 + K-562 + COLO205 + SK-N-BE2 + OVCAR-8
[1] = tested on: MAP2K5; conditions: read-out: apparent Kd, n = 1
[2] = tested on: CSNK1D; conditions: read-out: apparent Kd; compound concentrations:100 nM and 1000 nM (sheet 'Samples'); n = 1
[3] = tested on: DDR2; conditions: read-out: apparent Kd, n = 1
[4] = tested on: EPHA5; conditions: read-out: apparent Kd, n = 1
[5] = tested on: MAPK14; conditions: read-out: apparent Kd, n = 1
[6] = tested on: EPHB1; conditions: read-out: apparent Kd, n = 1
[7] = tested on: PLK4; conditions: read-out: apparent Kd, n = 1
[8] = tested on: EPHB6; conditions: read-out: apparent Kd, n = 1
[9] = tested on: JAK2; conditions: read-out: apparent Kd, n = 1
[10] = tested on: PRKD2; conditions: read-out: apparent Kd, n = 1
[11] = tested on: TGFBR1; conditions: read-out: apparent Kd, n = 1
[12] = tested on: FLT4; conditions: read-out: apparent Kd, compound concentrations: 100 nM and 1000 nM (sheet 'Samples'), n = 1
[13] = tested on: BMPR1B; conditions: read-out: apparent Kd, n = 1
[14] = tested on: CDKL5; conditions: read-out: apparent Kd, n = 1
[15] = tested on: CDK16; conditions: read-out: apparent Kd, n = 1
[16] = tested on: CDK17; conditions: read-out: apparent Kd, n = 1
[17] = tested on: RIOK2; conditions: read-out: apparent Kd; compound concentrations:100 nM and 1000 nM (sheet 'Samples'); n = 1
[18] = tested on: AKT1; conditions: read-out: apparent Kd, n = 1
[19] = compound concentrations:100 nM and 1000 nM (sheet 'Samples')

COc1cc2ncn(-c3cc(OCc4cccs4)c(C(N)=O)s3)c2cc1OC [GSK312948A]
potency estimated from few doses [1, 19]: 461 nM

CNc1nccc(-c2c(-c3ccc(F)cc3)ncn2C2CCN(C)CC2)n1 [SB-222903]
potency estimated from few doses [2]: 11.1 nM
potency estimated from few doses [3, 19]: 625 nM
potency estimated from few doses [4, 19]: 465 nM
potency estimated from few doses ([5]; compound concentrations: 100 nM and 1000 nM (sheet 'Samples'), CATDS: 0.13479921836841699): 29.9 nM

COc1cc2ncn(-c3cc(OCCCc4ccccc4)c(C(N)=O)s3)c2cc1OC [GSK205189A]
potency estimated from few doses [4, 19]: 720 nM
potency estimated from few doses [6, 19]: 958 nM
potency estimated from few doses [7, 19]: 1240 nM

Nc1ncc(-c2cn[nH]c2)c2scc(-c3ccc4c(c3)CCN4C(=O)Cc3ccccc3)c12 [GSK2593067A]
potency estimated from few doses ([8]; compound concentrations: 100 nM and 1000 nM (sheet 'Samples'), CATDS: 9.2316879629761303E-2): 522 nM

Cc1ccc(O)cc1Nc1ccnc2ccc(C(C)(C)C)cc12 [GW856805X]
potency estimated from few doses ([4]; compound concentrations: 100 nM and 1000 nM (sheet 'Samples'), CATDS: 8.5514092870098604E-2): 16.4 nM
potency estimated from few doses ([6]; compound concentrations: 100 nM and 1000 nM (sheet 'Samples'), CATDS: 6.9197667639957702E-2): 25.7 nM

CN(C)Cc1ccc(-c2ccc3c(Nc4ccc(Oc5ccccn5)cc4)ccnc3c2)o1 [GW567148X]
potency estimated from few doses ([4]; compound concentrations: 100 nM and 1000 nM (sheet 'Samples'), CATDS: 2.06539246385424E-2): 902 nM
potency estimated from few doses ([6]; compound concentrations: 100 nM and 1000 nM (sheet 'Samples'), CATDS: 2.01059548951249E-2): 977 nM
potency estimated from few doses ([8]; compound concentrations: 100 nM and 1000 nM (sheet 'Samples'), CATDS: 1.6574994682998501E-2): 1960 nM
potency estimated from few doses ([9]; compound concentrations: 100 nM and 1000 nM (sheet 'Samples'), CATDS: 5.6320908598955097E-2): 121 nM
potency estimated from few doses ([1]; compound concentrations: 100 nM and 1000 nM (sheet 'Samples'), CATDS: 0.100463270176777): 51.4 nM
potency estimated from few doses ([7]; compound concentrations: 100 nM and 1000 nM (sheet 'Samples'), CATDS: 1.8058867791982399E-2): 1390 nM

Fc1ccc(-c2c(-c3ccncc3)[nH]c3nccnc23)cc1 [RO1155697-000]
potency estimated from few doses [2]: 8.23 nM
potency estimated from few doses [3, 19]: 886 nM
potency estimated from few doses ([5]; compound concentrations: 100 nM and 1000 nM (sheet 'Samples'), CATDS: 5.8125054995699497E-2): 449 nM
potency estimated from few doses [10, 19]: 962 nM
potency estimated from few doses [11, 19]: 1950 nM

CN1CCN(Cc2ccc(NC(=O)Nc3ccc(N(C)c4ccnc(Nc5ccc(CS(C)(=O)=O)cc5)n4)cc3)cc2)CC1.Cl [GW827654A]
potency estimated from few doses ([3]; compound concentrations: 100 nM and 1000 nM (sheet 'Samples'), CATDS: 5.9738771402131699E-2): 348 nM
potency estimated from few doses ([12]; CATDS: 0.106760971330705): 109 nM

COc1cccc(-c2c[nH]c3c(N/N=C/c4ccncc4)ncnc23)c1 [GW814408X]
potency estimated from few doses [13, 19]: 612 nM
potency estimated from few doses [14, 19]: 1300 nM

N#Cc1cccc(Nc2nccc(-c3cnn4ncccc34)n2)c1 [GW778894X]
potency estimated from few doses [15, 19]: 13 nM
potency estimated from few doses [16, 19]: 44.8 nM
potency estimated from few doses [14, 19]: 6.82 nM
potency estimated from few doses [2]: 199 nM
potency estimated from few doses [17]: 75.3 nM

Cc1cc(O)cc(C)c1/C=C/c1cncc(-c2nn[nH]n2)c1.Cl [GW441806A]
potency estimated from few doses ([8]; compound concentrations: 100 nM and 1000 nM (sheet 'Samples'), CATDS: 4.3077369875392603E-2): 1670 nM
potency estimated from few doses ([9]; compound concentrations: 100 nM and 1000 nM (sheet 'Samples'), CATDS: 7.0798034106367105E-2): 387 nM
potency estimated from few doses ([1]; compound concentrations: 100 nM and 1000 nM (sheet 'Samples'), CATDS: 4.6114067598033499E-2): 1310 nM

CNC(=O)c1ccccc1Nc1nc(Nc2cccc(CS(C)(=O)=O)c2)ncc1C.O=CO [GSK1520489A]
potency estimated from few doses ([13]; compound concentrations: 100 nM and 1000 nM (sheet 'Samples'), CATDS: 1.50633752553141E-2): 288 nM
potency estimated from few doses ([3]; compound concentrations: 100 nM and 1000 nM (sheet 'Samples'), CATDS: 1.3086276372357399E-2): 443 nM
potency estimated from few doses ([12]; CATDS: 2.0677135389333402E-2): 127 nM
potency estimated from few doses ([9]; compound concentrations: 100 nM and 1000 nM (sheet 'Samples'), CATDS: 1.0777709602795499E-2): 917 nM
potency estimated from few doses ([7]; compound concentrations: 100 nM and 1000 nM (sheet 'Samples'), CATDS: 5.6526690593712202E-2): 19.3 nM
potency estimated from few doses ([11]; compound concentrations: 100 nM and 1000 nM (sheet 'Samples'), CATDS: 9.4696036955239198E-3): 1790 nM

CN1CCN(c2ccc(Nc3nc(N)c(C(=O)c4ccc5c(c4)OCCO5)s3)cc2)CC1 [RO0505124-000]
potency estimated from few doses ([9]; compound concentrations: 100 nM and 1000 nM (sheet 'Samples'), CATDS: 0.61009142123011895): 50.1 nM

CC(C)c1nc(-c2cccc(NS(=O)(=O)c3c(F)cccc3F)c2F)c(-c2ccnc(Nc3ccc(N4CCOCC4)nc3)n2)s1 [GSK2008607A]
potency estimated from few doses ([15]; compound concentrations: 100 nM and 1000 nM (sheet 'Samples'), CATDS: 3.1735932444665597E-2): 424 nM
potency estimated from few doses ([16]; compound concentrations: 100 nM and 1000 nM (sheet 'Samples'), CATDS: 2.730533885315E-2): 587 nM
potency estimated from few doses ([14]; compound concentrations: 100 nM and 1000 nM (sheet 'Samples'), CATDS: 1.9051705210026099E-2): 1650 nM
potency estimated from few doses ([8]; compound concentrations: 100 nM and 1000 nM (sheet 'Samples'), CATDS: 2.9714339770291101E-2): 487 nM
potency estimated from few doses ([12]; CATDS: 2.2429602546286599E-2): 967 nM
potency estimated from few doses ([7]; compound concentrations: 100 nM and 1000 nM (sheet 'Samples'), CATDS: 0.15679756420664201): 38.7 nM
potency estimated from few doses ([10]; compound concentrations: 100 nM and 1000 nM (sheet 'Samples'), CATDS: 3.65380455917537E-2): 323 nM

Nc1nc(N)c2nc(-c3ccccc3)[nH]c2n1 [SKF-12778]
potency estimated from few doses [18, 19]: 1480 nM
potency estimated from few doses [2]: 2130 nM
potency estimated from few doses [9, 19]: 66.2 nM
potency estimated from few doses [5, 19]: 973 nM
potency estimated from few doses [17]: 1620 nM

CC(C)c1nc(-c2ccc(F)c(NS(=O)(=O)c3c(F)cccc3F)c2)c(-c2ccnc(Nc3ccc(N4CCOCC4)nc3)n2)s1 [GSK1804250A]
potency estimated from few doses [15, 19]: 1890 nM
potency estimated from few doses [14, 19]: 984 nM
potency estimated from few doses [8, 19]: 738 nM
potency estimated from few doses [7, 19]: 403 nM
potency estimated from few doses [10, 19]: 232 nM

COc1ccc(C2=C(c3cn(C)c4ccccc34)C(=O)NC2=O)cc1OC [RO3206363-000]
potency estimated from few doses ([18]; compound concentrations: 100 nM and 1000 nM (sheet 'Samples'), CATDS: 7.5592220710657507E-2): 180 nM
potency estimated from few doses ([12]; CATDS: 3.2229986541726797E-2): 1770 nM
